# Assay results from article PMC8384837, “Expanding the binding specificity for RNA recognition by a PUF domain”.
# Numbering of substitutions follows the chain as printed.
# Key:
# Experiment in all cases: yeast three-hybrid, YBZ-1, SC-Leu-His + 0.5 mM 3-AT, 4 days
# Details in all cases: tags: N-Gal4 AD-HA kept; label: inside an RPR1-promoter hybrid RNA with tandem MS2 sites; ssRNA
# PUM1 PUF domain R5-AGD = PUM1 PUF domain R5-AGD (Homo sapiens, UniProt Q14671 828-1176, C1007A;R1008G;Q1011D)
# Outline: (§1)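 Matching RNA elements and Pumilio-1 PUF domain libraries, randomized at the three base-contacting residues of every repeat, were co-expressed from a centromeric plasmid in strain YBZ-1 (LexA–MS2 coat fusion, HIS3 reporter). The repeat regions were PCR-amplified and Illumina-sequenced from cells grown four days on SC-Leu (input) or SC-Leu-His + 0.5 mM 3-AT (selection). The interaction score is the log change in variant frequency from input to selection. It is computed in log2, with a pseudocount of 1 for absent variants.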
# PUM1 PUF domain R4-WSY = PUM1 PUF domain R4-WSY (Homo sapiens, UniProt Q14671 828-1176, N971W;H972S;Q975Y)
# Outline: as §1
# PUM1 PUF domain R6-CWS = biological target: T1, PUM1 PUF domain R6-CWS (Homo sapiens, UniProt Q14671 828-1176, N1043C;Y1044W;Q1047S)
# T1 sequence: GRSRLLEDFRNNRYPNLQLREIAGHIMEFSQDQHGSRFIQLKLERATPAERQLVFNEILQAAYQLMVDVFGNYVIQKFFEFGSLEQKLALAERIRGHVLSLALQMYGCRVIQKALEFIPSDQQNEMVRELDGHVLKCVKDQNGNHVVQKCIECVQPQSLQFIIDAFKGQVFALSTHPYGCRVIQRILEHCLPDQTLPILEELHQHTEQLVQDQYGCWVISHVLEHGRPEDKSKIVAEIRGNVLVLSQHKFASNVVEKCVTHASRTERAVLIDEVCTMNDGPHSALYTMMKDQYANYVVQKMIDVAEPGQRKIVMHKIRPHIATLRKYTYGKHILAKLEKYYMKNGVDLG
# Outline: as §1
# PUM1 PUF domain R6-RFS = biological target: T2, PUM1 PUF domain R6-RFS (Homo sapiens, UniProt Q14671 828-1176, N1043R;Y1044F;Q1047S)
# T2 sequence: T1 sequence with C216R, W217F
# Outline: as §1
# PUM1 PUF domain R8-VRR = PUM1 PUF domain R8-VRR (Homo sapiens, UniProt Q14671 828-1176, N1122V;Y1123R;Q1126R)
# Outline: as §1
# PUM1 PUF domain R5-SMG = PUM1 PUF domain R5-SMG (Homo sapiens, UniProt Q14671 828-1176, C1007S;R1008M;Q1011G)
# Outline: as §1
# PUM1 PUF domain R7-KPI = PUM1 PUF domain R7-KPI (Homo sapiens, UniProt Q14671 828-1176, S1079K;N1080P;E1083I)
# Outline: as §1
# PUM1 PUF domain R7-LFG = PUM1 PUF domain R7-LFG (Homo sapiens, UniProt Q14671 828-1176, S1079L;N1080F;E1083G)
# Outline: as §1
# PUM1 PUF domain R7-EPA = PUM1 PUF domain R7-EPA (Homo sapiens, UniProt Q14671 828-1176, S1079E;N1080P;E1083A)
# Outline: as §1
# PUM1 PUF domain R5-DYF = PUM1 PUF domain R5-DYF (Homo sapiens, UniProt Q14671 828-1176, C1007D;R1008Y;Q1011F)
# Outline: as §1
# PUM1 PUF domain R6-VFY = biological target: T3, PUM1 PUF domain R6-VFY (Homo sapiens, UniProt Q14671 828-1176, N1043V;Y1044F;Q1047Y)
# T3 sequence: T1 sequence with C216V, W217F, S220Y
# Outline: as §1
# PUM1 PUF domain R6-TFE = biological target: T4, PUM1 PUF domain R6-TFE (Homo sapiens, UniProt Q14671 828-1176, N1043T;Y1044F;Q1047E)
# T4 sequence: T1 sequence with C216T, W217F, S220E
# Outline: as §1
# PUM1 PUF domain R3-RGG = PUM1 PUF domain R3-RGG (Homo sapiens, UniProt Q14671 828-1176, C935R;R936G;Q939G)
# Outline: as §1
# PUM1 PUF domain R6-GLR = biological target: T5, PUM1 PUF domain R6-GLR (Homo sapiens, UniProt Q14671 828-1176, N1043G;Y1044L;Q1047R)
# T5 sequence: T1 sequence with C216G, W217L, S220R
# Outline: as §1
# PUM1 PUF domain R1-KRR = PUM1 PUF domain R1-KRR (Homo sapiens, UniProt Q14671 828-1176, S863K;Q867R)
# Outline: as §1
# PUM1 PUF domain R5-SRR = PUM1 PUF domain R5-SRR (Homo sapiens, UniProt Q14671 828-1176, C1007S;Q1011R)
# Outline: as §1
sequence,measurement,setting,value
GGCUAGAACUAGUGGAUCCCCCGGCGCCCGGCGGCUCGAGCCCGGGUAAGUGUAAAUAGUCUGCAUGCCGCCGGGCGCCAUGCCUGCAGGUCGACUCUAGAAAACAUG,binding signal,PUM1 PUF domain R5-AGD,1.82 log2 enrichment (interaction score)
same,binding signal,PUM1 PUF domain R4-WSY,2.29 log2 enrichment (interaction score)
same,binding signal,PUM1 PUF domain R6-CWS,3.77 log2 enrichment (interaction score)
same,binding signal,PUM1 PUF domain R6-RFS,4.37 log2 enrichment (interaction score)
same,binding signal,PUM1 PUF domain R8-VRR,1.71 log2 enrichment (interaction score)
GGCUAGAACUAGUGGAUCCCCCGGCGCCCGGCGGCUCGAGCCCGGGUAAGUGUGAAUAGUCUGCAUGCCGCCGGGCGCCAUGCCUGCAGGUCGACUCUAGAAAACAUG,binding signal,PUM1 PUF domain R5-AGD,3.87 log2 enrichment (interaction score)
same,binding signal,PUM1 PUF domain R5-SMG,2.11 log2 enrichment (interaction score)
GGCUAGAACUAGUGGAUCCCCCGGCGCCCGGCGGCUCGAGCCCGGGUAAGUGUAUAUAGUCUGCAUGCCGCCGGGCGCCAUGCCUGCAGGUCGACUCUAGAAAACAUG,binding signal,PUM1 PUF domain R4-WSY,3.41 log2 enrichment (interaction score)
GGCUAGAACUAGUGGAUCCCCCGGCGCCCGGCGGCUCGAGCCCGGGUAAGUCUAAAUAGUCUGCAUGCCGCCGGGCGCCAUGCCUGCAGGUCGACUCUAGAAAACAUG,binding signal,PUM1 PUF domain R7-KPI,3.61 log2 enrichment (interaction score)
same,binding signal,PUM1 PUF domain R7-LFG,3.01 log2 enrichment (interaction score)
same,binding signal,PUM1 PUF domain R7-EPA,4.81 log2 enrichment (interaction score)
GGCUAGAACUAGUGGAUCCCCCGGCGCCCGGCGGCUCGAGCCCGGGUAAGUUUAAAUAGUCUGCAUGCCGCCGGGCGCCAUGCCUGCAGGUCGACUCUAGAAAACAUG,binding signal,PUM1 PUF domain R7-LFG,4.82 log2 enrichment (interaction score)
GGCUAGAACUAGUGGAUCCCCCGGCGCCCGGCGGCUCGAGCCCGGGUAAGUGUUAAUAGUCUGCAUGCCGCCGGGCGCCAUGCCUGCAGGUCGACUCUAGAAAACAUG,binding signal,PUM1 PUF domain R5-SMG,0.67 log2 enrichment (interaction score)
same,binding signal,PUM1 PUF domain R5-DYF,4.44 log2 enrichment (interaction score)
GGCUAGAACUAGUGGAUCCCCCGGCGCCCGGCGGCUCGAGCCCGGGUAAGUGAAAAUAGUCUGCAUGCCGCCGGGCGCCAUGCCUGCAGGUCGACUCUAGAAAACAUG,binding signal,PUM1 PUF domain R6-CWS,5.26 log2 enrichment (interaction score)
same,binding signal,PUM1 PUF domain R6-VFY,6.28 log2 enrichment (interaction score)
GGCUAGAACUAGUGGAUCCCCCGGCGCCCGGCGGCUCGAGCCCGGGUAAGUGGAAAUAGUCUGCAUGCCGCCGGGCGCCAUGCCUGCAGGUCGACUCUAGAAAACAUG,binding signal,PUM1 PUF domain R6-TFE,3.07 log2 enrichment (interaction score)
GGCUAGAACUAGUGGAUCCCCCGGCGCCCGGCGGCUCGAGCCCGGGUAAGUGUAAUUAGUCUGCAUGCCGCCGGGCGCCAUGCCUGCAGGUCGACUCUAGAAAACAUG,binding signal,PUM1 PUF domain R3-RGG,2.13 log2 enrichment (interaction score)
GGCUAGAACUAGUGGAUCCCCCGGCGCCCGGCGGCUCGAGCCCGGGUAAGUGCAAAUAGUCUGCAUGCCGCCGGGCGCCAUGCCUGCAGGUCGACUCUAGAAAACAUG,binding signal,PUM1 PUF domain R6-GLR,3.46 log2 enrichment (interaction score)
GGCUAGAACUAGUGGAUCCCCCGGCGCCCGGCGGCUCGAGCCCGGGUAAGUGUAAAUUGUCUGCAUGCCGCCGGGCGCCAUGCCUGCAGGUCGACUCUAGAAAACAUG,binding signal,PUM1 PUF domain R1-KRR,5.9 log2 enrichment (interaction score)
GGCUAGAACUAGUGGAUCCCCCGGCGCCCGGCGGCUCGAGCCCGGGUAAGUGUAAAUCGUCUGCAUGCCGCCGGGCGCCAUGCCUGCAGGUCGACUCUAGAAAACAUG,binding signal,PUM1 PUF domain R1-KRR,5.65 log2 enrichment (interaction score)
GGCUAGAACUAGUGGAUCCCCCGGCGCCCGGCGGCUCGAGCCCGGGUAAGCGUAAAUAGUCUGCAUGCCGCCGGGCGCCAUGCCUGCAGGUCGACUCUAGAAAACAUG,binding signal,PUM1 PUF domain R8-VRR,2.81 log2 enrichment (interaction score)
GGCUAGAACUAGUGGAUCCCCCGGCGCCCGGCGGCUCGAGCCCGGGUAAGUGUCAAUAGUCUGCAUGCCGCCGGGCGCCAUGCCUGCAGGUCGACUCUAGAAAACAUG,binding signal,PUM1 PUF domain R5-SRR,4.23 log2 enrichment (interaction score)
